Results taken from PubChem BioAssay (NCI).
This is part of a sample that, as a whole, favours compounds with a hit. Of some 83,000 tested, about 20% had one in any assay.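 How to read the values: 0–100, growth inhibition (40 = 60% inhibited); 0, no net growth; -100 to 0, cell death (-40 = 40% of starting cells died; -100 = all dead).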 Active and inactive are the calls of the source.

System: NCI-H522 lung
Assay: NCI-60 one-dose screen, 48 h (100 = growth as untreated, 0 = no growth, -100 = all killed)
Conditions: 10 µM unless noted
Description: Growth inhibition of the NCI-H522 human Non-Small Cell Lung tumor cell line is measured as a screen for anti-cancer activity. Cells are grown in 96 well plates and exposed to the test compound for 48 hours. Compounds are tested at a single concentration, which is 10^-5 M for most compounds. The reported endpoint is percent growth (GI% or GIPRCNT), where numbers from 0 - 100% represent growth inhibition, and numbers from -100% - 0 represent cell death. For example, a value of 40 represents 60% growth inhibition. A value of 0 means no net growth occurred over the course of the experiment. A value of -40 indicates 40% of cells at the beginning of the experiment died by the end of the experiment. A value of -100 means all cells are dead at the end of the experiment.
NCI-60 Human Tumor Cell Lines Screen was performed using the standard one-dose NCI protocol, which is described in more detail at https://dtp.cancer.gov/discovery_development/nci-60/default.htm.
Compounds with GIPRCNT values below 10 were considered active. Activity score was based on GIPRCNT using the following formula: […]
Score is 0 for GIPRCNT values of 100 or above, 50 for GIPRCNT values of 0, and 100 for GIPRCNT values of -100.

Structure (SMILES)	growth
CCN(CC)c1ccc(C2=NN(C(C)=O)C(c3cc(OC)c(OC)c(OC)c3)C2)cc1 (stereo not given)	-46.3% (active)
[O-][n+]1c2ccccc2[n+]([O-])c2c3ccccc3[nH]c21	57.5% (inactive)
COc1cc(C(=O)/C=C/c2sc(Cl)nc2Cl)cc(OC)c1OC	33.6% (inactive)
COc1cccc(OC)c1C(=O)N[C@@H]1C(=O)N2[C@@H]1SC(C)(C)[C@@H]2C(=O)O	88.7% (inactive)
NS(=O)(=O)c1ccc(-n2nc(C(=O)N/N=C\c3ccc(F)cc3)cc2-c2ccc(Br)cc2)cc1	54.2% (inactive)
BrCCCc1n(Cc2ccc3ccccc3c2)c2ccccc2[n+]1Cc1ccc2ccccc2c1	-52.3% (active)
COc1ccc(OC)c(/C=C/C(=O)N/N=C/c2ccc(Cl)cc2)c1	-36.2% (active)
Oc1ccc(-c2nc3ccc4[nH]ncc4c3c3c2CCCC3)c2cccnc12	15% (inactive)
CCc1ccc2nc(NC(=O)Cc3csc(NC(=O)c4ccco4)n3)sc2c1	60.4% (inactive)
COc1ccc2[nH]c(-c3ccccc3)c(/C=C(\C#N)S(=O)(=O)c3ccccc3)c2c1	64.3% (inactive)
Cc1ncc(C(=O)Nc2ccc(CN3CCN(C)CC3)c(C(F)(F)F)c2)cc1C#Cc1ccc(N)nc1	-8.12% (active)
O=C1c2cccc3cccc(c23)C(=O)N1Nc1nc(N2CCOCC2)nc(N2CCN(c3ccccc3)CC2)n1	29.9% (inactive)
O=C(O)C(c1ccccc1)N1C(=O)CSC1=S (stereo not given)	88.2% (inactive)
O=[N+]([O-])c1ccccc1NCSc1ccc(Cl)cc1	90.7% (inactive)
COc1ccc2sc3c(NCCCNCCO)nc4ccccc4c3c(=O)c2c1	70.6% (inactive)
COc1ccc2nc(NC(=O)c3cccnc3Nc3ccc(S(N)(=O)=O)cc3)sc2c1	95.5% (inactive)
COc1ccc(C2CC(c3ccc(Nc4ccnc5cc(Cl)ccc45)cc3)=NN2C=O)cc1 (stereo not given)	67.3% (inactive)
CC1Cc2c(ncn3c(-c4ccc(F)cc4)nnc23)N(C)c2ccccc21 (stereo not given)	63% (inactive)
OC(COc1ccccc1Cl)CN1CCN(c2cccc(Cl)c2)CC1 (stereo not given)	88.5% (inactive)
N#CC1=C(N)Oc2c(sc3c(Br)cccc23)C1c1ccc([N+](=O)[O-])cc1 (stereo not given)	-6.47% (active)

Structure (SMILES)	growth
CN(C(=O)NCc1cccc(F)c1Cl)[C@H](COC(=O)Nc1cc2ccccc2cn1)CC(O)CO (stereo not given in full)	84.5% (inactive)
CCN1C(=O)N(CC)C2Nn3c(s/c(=C4\C(=O)N(CC(C)C)c5ccccc54)c3=O)=NC21 (stereo not given)	15.9% (inactive)
NC[C@@H]1O[C@H](O[C@@H]2[C@@H](CO)OC(O[C@@H]3[C@@H](O)[C@H](N)C[C@H](N)[C@H]3OC3O[C@H](CN)[C@@H](O)[C@H](O)[C@H]3N)[C@@H]2O)[C@H](N)[C@@H](O)[C@@H]1O (stereo not given in full)	111% (inactive)
Cc1c(C(=O)N[C@@H](Cc2ccccc2)C(=O)C(=O)NCc2ccc(F)cc2)[nH]c2ccccc2c1=O	91.4% (inactive)
NC1CCN(c2nc(Nc3cccc(C(F)(F)F)c3)c3c(=O)[nH]ccc3n2)CC1	-85.3% (active)
Cc1onc2c(-c3ccccc3)n[nH]c(=O)c12	94.4% (inactive)
CCOC(=O)c1cn2ncnc(Oc3ccc(NC(=O)NCCN4CCOCC4)c(Cl)c3)c2c1C	93.9% (inactive)
Cc1cc(O)c(C2=NN(c3ccc(S(N)(=O)=O)cc3)C(/C=C/c3ccccc3)C2)cc1Cl (stereo not given)	31.9% (inactive)
O=C1c2cccc3cccc(c23)C(=O)N1N1C(=O)c2cccc3c(NC4CCCCC4)ccc(c23)C1=O	88.1% (inactive)
Cc1ccc2c(-c3cc(-c4ccccc4)nc(N)c3C#N)cc(=O)oc2c1	68.1% (inactive)
CCOc1cccc(NC2=C(Br)C(=O)C(C)=C(C)C2=O)c1	80.5% (inactive)
COc1cc(Nc2cn[nH]c2-c2ccc(Cl)cc2)cc(OC)c1OC	21.7% (inactive)
Cc1ccc(C2CC(c3ccc(Nc4ccnc5cc(Cl)ccc45)cc3)=NN2C=O)cc1 (stereo not given)	50.1% (inactive)
C=CCNc1ccc2c3c(cccc13)C(=O)N(N1C(=O)c3cccc4cccc(c34)C1=O)C2=O	93.9% (inactive)
CCc1ccccc1-n1c(N)c(C#N)c(-c2ccc(Cl)cc2)c(C#N)c1=O	94.2% (inactive)
O=c1c2cc(C(F)(F)F)ccc2sc2c(NCCCNCCO)nc3ccccc3c12	-22.2% (active)
O=C(CCN1C(=O)/C(=C/c2ccc(O)cc2)SC1=S)Nc1ccc(Cl)cc1	19.9% (inactive)
Cc1cc(O)c(C2=NN(c3ccc(S(N)(=O)=O)cc3)C(c3ccccc3O)C2)cc1Cl (stereo not given)	-56.8% (active)
CCCCCCN1C(=O)/C(=c2\sc3n(c2=O)C2C(NN=3)N(CC)C(=O)N2CC)c2ccccc21 (stereo not given)	-28.7% (active)
Cc1nc2ccccc2c(/C=C/c2ccc(Cl)cc2)c1C(=O)/C=C/c1ccc(C(F)(F)F)cc1	-14.3% (active)
